Compound activity from PubChem BioAssay.
Compounds with a hit are over-represented: about 19% of the library has one in this group of screens.
HT1080 IDH1KD tx = toxicity to HT-1080 IDH1 knockdown cells (counter line); AID 686971; HT-1080 IDH1 knockdown viability, ATP luminescence, 48 h; Potency, µM (series often up to 46.1 µM), for the others: at the highest dose activity, negative = toxicity, usual class: cytotoxic; 360,000 tested, 2% active;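 further: 0% = DMSO wells and -100% = cell-free medium wells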
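Luminescent ATP read-out (CellTiter-Glo, 10 min at room temperature) after 48 h compound exposure at 37 °C gave viability of IDH1-knockdown HT-1080 cells. Activity was normalised to DMSO and cell-free wells, then fitted as concentration-response curves.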
KB-V1 MDR tox = KB-V1 MDR subline cytotoxicity; 400,000 tested, 3.4% active; KB-V1 MDR cells viability, CellTiter-Glo, 72 h; Potency, µM (doses to about 46.1 µM), hits mostly cytotoxic; further: nearly all actives have a fitted effect of over 60% in size
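KB-V1 cells (P-gp-expressing MDR subline of KB-3-1) in phenol-red-free DMEM with 10% FBS were exposed to library compounds over a concentration series for 72 h at 37 degrees C. Viability read by CellTiter-Glo luminescence; concentration-effect curves fitted after normalization.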
DT40 TDP1 no CPT = qHTS for Inhibitors of human tyrosyl-DNA phosphodiesterase 1 (TDP1): qHTS in cells in absence of CPT | DT40 Tdp1-/- hTDP1 cells, no CPT, ATP luminescence, 48 h | Potency, µM (top dose mostly 46.2 µM), for the others: at the highest dose activity change, negative = growth inhibition, most hits filed as inhibitors | 420,000 tested, 15% active; further: nearly all actives have a fitted effect of over 55% in size
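Cells were dispensed at 400 per well, compounds added by pin tool, plates incubated ≥48 hr at 37 °C, then CellTiter-Glo added for 30 min at room temperature before luminescence reading. Line: DT40 Tdp1-/- complemented with hTDP1; camptothecin omitted.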
HT1080NT lethal = kills 2HG-producing HT-1080-NT fibrosarcoma cells; AID 686970; HT-1080-NT fibrosarcoma viability, CellTiter-Glo ATP luminescence, 48 h; 360,000 tested, 1.6% active; Potency, µM (highest dose often 46.1 µM), for the others: at the highest dose activity, negative = less viability, usual class: cytotoxic;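 further: NT is the 2HG producing partner of a matched IDH1 knockdown line; 0% = DMSO-treated cells and -100% = media-only wells without cells; nearly all actives have a fitted effect of over 55% in size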
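A 48-hour cytotoxicity screen used HT-1080-NT cells plated 2 hours before compound delivery. ATP-based CellTiter-Glo luminescence measured viability, normalized to DMSO and no-cell controls.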
DT40 TDP1 CPT = DT40-hTDP1 cell growth loss with CPT; chicken DT40 Tdp1-/-;hTDP1 cells + 20 nM CPT, ATP luminescence, 48 h; Potency, µM (titrated, usually from 46.2 µM), without a hit: top-dose activity change, negative = growth inhibition, most hits filed as inhibitors; 420,000 tested, 12% active; AID 686979; further: nearly all actives have a fitted effect of over 55% in size
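Chicken DT40 Tdp1-/- cells stably complemented with human TDP1 were seeded at 400 cells/well in medium containing 20 nM camptothecin, exposed to pin-transferred compounds, and grown at 37 °C for at least 48 hr. Viability was read as ATP luminescence.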
KB-3-1 tox = KB-3-1 parental cell cytotoxicity | Potency, µM (highest dose often 46.1 µM), usual class: cytotoxic | KB-3-1 viability, CellTiter-Glo ATP luminescence, 72 h | 400,000 tested, 1.4% active; further: nearly all actives have a fitted effect of over 60% in size
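Cells are dispensed, compounds pinned in, plates held at 37 °C for 72 h, then CellTiter-Glo is added and luminescence read after 10 minutes. Cell line: parental KB-3-1 in phenol-red-free DMEM, 10% FBS.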
Starred values were filed as active, the others as inactive. The call rests on the fitted dose curve; in most records, active means well fitted curve in the direction sought with a large enough effect; inconclusive means small, poorly fitted or top-dose-only effect, or another doubt; inactive means no such curve, though single readings can be large; an effect the other way counts as inactive or inconclusive. Unless noted, on the % scale 0 is the no-effect control and ±100 the full control effect; potency means the concentration at half of the fitted maximal effect.

`Cn1c(-n2cccc2)c(-c2c(-c3ccccc3)[nH]c3c2c(=O)n(C)c(=O)n3C)c(=O)n(C)c1=O` gave KB-V1 MDR tox inactive, DT40 TDP1 no CPT -10.9%, DT40 TDP1 CPT -5.5% and KB-3-1 tox inactive.
CCCn1c(CCNc2nc(-c3ccc(Cl)c([N+](=O)[O-])c3)cs2)nc2cc(Cl)c(Cl)cc21 was read as HT1080 IDH1KD tx -12.3%, KB-V1 MDR tox inactive, DT40 TDP1 no CPT -5.4%, HT1080NT lethal 4.0%, DT40 TDP1 CPT -11.3% and KB-3-1 tox inactive.
`CCOC(=O)c1ccc(NC2=CC(=O)C(=O)c3ccccc32)cc1` gave HT1080 IDH1KD tx -15.9%, KB-V1 MDR tox inconclusive, DT40 TDP1 no CPT 23.1µM*, HT1080NT lethal -25.5%, DT40 TDP1 CPT 23.1µM* and KB-3-1 tox inconclusive.
Screening Cc1ccc(Cl)cc1N1CCN(C(=O)c2ccc(CS(=O)Cc3ccc(Cl)cc3)o2)CC1 (stereo unspecified) returned HT1080 IDH1KD tx inconclusive, KB-V1 MDR tox inactive, DT40 TDP1 no CPT inconclusive, HT1080NT lethal -17.0%, DT40 TDP1 CPT 13µM* and KB-3-1 tox inactive.
Screening COc1cc2cc(CNc3ccccc3)c(=O)n(CC(=O)Nc3cc(C)cc(C)c3)c2cc1OC returned KB-V1 MDR tox inactive and KB-3-1 tox inactive.
For COC(=O)c1sc2cccc(F)c2c1S(=O)(=O)N1CCN(c2cccc(OC)c2)CC1 the results were KB-V1 MDR tox inactive, DT40 TDP1 no CPT inconclusive, DT40 TDP1 CPT inconclusive and KB-3-1 tox inactive.
`O=C(O)c1ccccc1O` gave HT1080 IDH1KD tx 8.9%, KB-V1 MDR tox inactive, DT40 TDP1 no CPT -5.1%, HT1080NT lethal 23.9%, DT40 TDP1 CPT 6.3% and KB-3-1 tox inactive.
For COc1ccc(CNC(=O)Nc2cccc(C)c2)cc1 the results were HT1080 IDH1KD tx 21.9%, KB-V1 MDR tox inactive, DT40 TDP1 no CPT 1.1%, HT1080NT lethal inconclusive, DT40 TDP1 CPT 0.3% and KB-3-1 tox inactive.
Screening Cc1nc2nc(SCC(=O)NC3CCC(C)CC3)nn2c(C)c1Cc1ccccc1 (stereo unspecified) returned KB-V1 MDR tox inactive, DT40 TDP1 no CPT inconclusive, DT40 TDP1 CPT 18.4µM* and KB-3-1 tox inactive.
Screening CCOc1cc2[nH]c(=S)n(CCCOC)c(=O)c2cc1OCC returned HT1080 IDH1KD tx 15.4%, KB-V1 MDR tox inactive, DT40 TDP1 no CPT inconclusive, HT1080NT lethal -3.3%, DT40 TDP1 CPT -6.1% and KB-3-1 tox inactive.
Cc1ccc2nc(-c3ccc(C#N)cc3)c(Cc3cccc(Cl)c3)n2c1 was read as HT1080 IDH1KD tx 25.9µM*, KB-V1 MDR tox inactive, DT40 TDP1 no CPT 18.4µM*, HT1080NT lethal inconclusive, DT40 TDP1 CPT 18.4µM* and KB-3-1 tox inactive.
For COc1ccc(C(=O)N/N=C/c2ccc(SC)cc2)cc1 the results were HT1080 IDH1KD tx 14.7%, KB-V1 MDR tox inactive, DT40 TDP1 no CPT -17.6%, HT1080NT lethal 12.6%, DT40 TDP1 CPT -13.9% and KB-3-1 tox inactive.
`CCCN1C(=O)/C(=C\C=C2/C=CN(CC)c3ccccc32)SC1=S` gave HT1080 IDH1KD tx 9.0%, KB-V1 MDR tox inconclusive, DT40 TDP1 no CPT 10.3µM*, HT1080NT lethal 0.0%, DT40 TDP1 CPT inconclusive and KB-3-1 tox inactive.
COc1ccc(OC)c(-c2nn(-c3ccccc3)cc2C(=O)NCC(c2ccco2)N2CCCC2)c1 (stereo unspecified) was read as HT1080 IDH1KD tx -1.8%, KB-V1 MDR tox inactive, DT40 TDP1 no CPT 20.6µM*, HT1080NT lethal -0.3%, DT40 TDP1 CPT inconclusive and KB-3-1 tox inactive.
S=C(NCCc1ccccc1)N1CCN(C(c2ccccc2)c2ccccc2)CC1 was read as HT1080 IDH1KD tx -3.4%, KB-V1 MDR tox inconclusive, DT40 TDP1 no CPT 16.4µM*, HT1080NT lethal 1.7%, DT40 TDP1 CPT 11.6µM* and KB-3-1 tox inconclusive.
For O=C(CCCn1c(SCC(=O)NCCc2ccccc2)nc2ccccc2c1=O)NCC1CCCO1 (stereo unspecified) the results were HT1080 IDH1KD tx 1.1%, KB-V1 MDR tox inactive, DT40 TDP1 no CPT -7.0%, HT1080NT lethal -0.2%, DT40 TDP1 CPT -20.1% and KB-3-1 tox inactive.
For COc1cc(C2C3=C(COC3=O)Oc3cc4c(cc32)OCO4)cc(OC)c1OC(C)=O (stereo unspecified) the results were HT1080 IDH1KD tx inconclusive, KB-V1 MDR tox 0.651µM*, DT40 TDP1 no CPT 0.651µM*, HT1080NT lethal inconclusive, DT40 TDP1 CPT 0.651µM* and KB-3-1 tox 0.231µM*.
For CCCOc1ccc(NC(=O)CCC(=O)NC(C)c2ccccc2)cc1 (stereo unspecified) the results were HT1080 IDH1KD tx 9.8%, KB-V1 MDR tox inactive, DT40 TDP1 no CPT 10.2%, HT1080NT lethal 10.0%, DT40 TDP1 CPT -22.6% and KB-3-1 tox inactive.
`Cn1c(C(=O)Nc2ccc3c(c2)OCCO3)cc2c(=O)n(C)c3ccccc3c21` gave HT1080 IDH1KD tx -28.3%, KB-V1 MDR tox inconclusive, DT40 TDP1 no CPT 11.6µM*, HT1080NT lethal -26.6%, DT40 TDP1 CPT 13µM* and KB-3-1 tox inactive.
Screening Cc1cc(C)cc(OCc2nnc(N)s2)c1 returned HT1080 IDH1KD tx -0.5%, KB-V1 MDR tox inactive, DT40 TDP1 no CPT -3.3%, HT1080NT lethal -4.4%, DT40 TDP1 CPT -6.3% and KB-3-1 tox inactive.
CC(=O)N(Cc1ccco1)C1(C(=O)NC2CCCCC2)CCCCC1 was read as HT1080 IDH1KD tx 4.9%, KB-V1 MDR tox inactive, DT40 TDP1 no CPT inconclusive, HT1080NT lethal 11.3%, DT40 TDP1 CPT inconclusive and KB-3-1 tox inactive.
`Cc1c(NC(=O)c2cc3c(s2)-c2ccccc2OC3)cccc1[N+](=O)[O-]` gave HT1080 IDH1KD tx inconclusive, KB-V1 MDR tox inconclusive, DT40 TDP1 no CPT 18.4µM*, HT1080NT lethal inconclusive, DT40 TDP1 CPT inconclusive and KB-3-1 tox inconclusive.
For CC(=O)N1CCc2cc(NC(=O)C3(C)CCN3Cc3ccccc3OC(F)F)ccc21 (stereo unspecified) the results were HT1080 IDH1KD tx inconclusive, KB-V1 MDR tox inconclusive, DT40 TDP1 no CPT 18.4µM*, HT1080NT lethal inconclusive, DT40 TDP1 CPT 25.9µM* and KB-3-1 tox inconclusive.
CCN(C1CCCCC1)S(=O)(=O)c1cc(C)ccc1OC was read as HT1080 IDH1KD tx -14.0%, KB-V1 MDR tox inactive, DT40 TDP1 no CPT 18.4µM*, HT1080NT lethal -10.0%, DT40 TDP1 CPT inconclusive and KB-3-1 tox inactive.
For CC1(c2nnc(-c3ccccc3)o2)CC(c2ccc([N+](=O)[O-])cc2)=NO1 (stereo unspecified) the results were HT1080 IDH1KD tx -18.5%, KB-V1 MDR tox 20.6µM*, DT40 TDP1 no CPT 18.4µM*, HT1080NT lethal -4.1%, DT40 TDP1 CPT inconclusive and KB-3-1 tox 10.3µM*.
